Compound activity: PubChem BioAssay, National Center for Advancing Translational Sciences (NCATS)
Most compounds without a hit are left out; they make up all but 3.2% or so of the library.
Sm TGR block = inhibitors of Schistosoma mansoni thioredoxin glutathione reductase; purified TGR, DTNB reduction, TNB absorbance 405 nm; actives 3% (n = 360,000); Potency, µM (titrated, usually from 114 µM), for the others: top-dose activity change, negative = inhibition, actives largely listed as inhibitors; further: nearly all actives have a fitted effect of over 60% in size
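Kinetic colorimetric format: TGR-catalysed, NADPH-driven DTNB reduction monitored via TNB absorbance. Enzyme dispensed at 20 nM; compound exposure 15 min at room temperature before reaction start.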
RE007 growth inh = less growth of the S. pombe RE007 Vpr strain | S. pombe RE007 Vpr strain, BacTiter-Glo ATP luminescence, 24 h | Potency, µM (highest dose often 92.2 µM), without a hit: at the highest dose activity change, negative = less growth, hits mostly inhibitors | actives 0.21% (n = 360,000) | AID 651644; active means well fitted falling curve with a large enough effect; inconclusive means small, poorly fitted or top-dose-only effect; inactive means no such curve, though single readings can be large or run the other way; further: nearly all actives have a fitted effect of over 50% in size
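Fission yeast RE007 carrying one integrated HIV-1 vpr copy, seeded at OD 0.01 in PMG+AL medium with 23 nL pinned compound. Grown 24 h at 30 degrees; viability read by BacTiter-Glo luminescence after 5 min.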
LmPK inhibitor = inhibitors of Leishmania mexicana pyruvate kinase. Q27686. purified LmPK, Kinase-Glo ATP luminescence, 1 h. Potency, µM (doses to about 57.5 µM), without a hit: at the top dose activity change, negative = inhibition, most hits filed as inhibitors. actives 0.37% (n = 290,000)
Target sequence (Q27686 whole entry, looked up): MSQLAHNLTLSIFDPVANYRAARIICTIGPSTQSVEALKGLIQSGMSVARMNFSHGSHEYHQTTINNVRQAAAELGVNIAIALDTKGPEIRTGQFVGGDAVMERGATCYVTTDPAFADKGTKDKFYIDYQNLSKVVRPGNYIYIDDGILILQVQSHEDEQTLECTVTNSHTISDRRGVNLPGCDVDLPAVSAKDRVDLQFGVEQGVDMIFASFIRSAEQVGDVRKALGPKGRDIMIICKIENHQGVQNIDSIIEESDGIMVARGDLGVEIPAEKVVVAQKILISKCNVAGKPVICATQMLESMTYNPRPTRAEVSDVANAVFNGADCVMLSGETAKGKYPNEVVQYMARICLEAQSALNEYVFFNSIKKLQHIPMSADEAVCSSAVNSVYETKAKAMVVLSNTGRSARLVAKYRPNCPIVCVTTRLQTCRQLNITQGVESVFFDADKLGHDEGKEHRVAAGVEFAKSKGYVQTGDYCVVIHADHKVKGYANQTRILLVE
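Pyruvate kinase activity monitored as ATP production (luciferase luminescence). Conditions: 0.1 nM enzyme, 0.5 mM PEP, 0.1 mM ADP, 1 h, RT; normalized against uninhibited and no-enzyme wells.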
TbPYK inhibitor = T. brucei pyruvate kinase inhibition; Potency, µM (doses to about 76.8 µM), for inactives: at the highest dose activity, negative = inhibition, usual class: inhibitors; TbPYK enzyme, Kinase-Glo Plus ATP luminescence, 45 min; Q57TT1; actives 0.12% (n = 410,000); further: nearly all actives have a fitted effect of over 50% in size
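In this concentration-response screen, enzyme-free wells defined baseline while DMSO plates tracked drift. Each reaction combined TbPYK, substrate, compound and 130 uM ADP for 45 min at room temperature. Kinase-Glo Plus luminescence gave the signal.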
AMA1 RON2 block = disrupts binding of P. falciparum AMA1 to RON2; Potency, µM (top dose mostly 58.2 µM), for inactives: at the highest dose activity change, negative = inhibition, most hits filed as inhibitors; AlphaScreen AMA1-biotinylated RON2 peptide binding; actives 0.2% (n = 360,000);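 further: 0% = vehicle wells and -100% = peptide control; nearly all actives have a fitted effect of over 45% in size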
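AMA1 (3D7) with his tag at 25 nM final met compounds first, then biotinylated RON2 peptide at 25 nM; detection used donor plus acceptor beads, 10 µg/mL apiece, read by AlphaScreen after 30 min at room temperature.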
An asterisk follows results filed as active; ? = inconclusive; . = no result shown; [ ] = dose if it differs, or a comment. Unless noted, the call rests on the fitted dose curve; in most records, active means well fitted curve in the direction sought with a large enough effect; inconclusive means small, poorly fitted or top-dose-only effect, or another doubt; inactive means no such curve, though single readings can be large; an effect the other way counts as inactive or inconclusive. Unless noted, on the % scale 0 is the no-effect control and ±100 the full control effect; potency means the concentration at half of the fitted maximal effect.

SMILES	Sm TGR block	RE007 growth inh	LmPK inhibitor	TbPYK inhibitor	AMA1 RON2 block
COc1nsnc1NS(=O)(=O)c1ccc(NC(=S)NC(=O)c2cccnc2)cc1	.	-15%	-14%	-4%	1%
COC(=O)C1=C(C)NC(=O)/C1=C\c1cc(C)n(-c2ccccc2C)c1C	-22%	16µM*	0%	-1%	-17%
CCCc1cc(NCCCN(C)C)n2c(nc3ccccc32)c1C#N	40µM*	.	-2%	2%	-10%
CCCCc1c(-c2ccccc2)ncn1CCc1ccccc1OC	.	-30%	.	-3%	-24%
COc1cc2oc3ccc(C#Cc4ccccn4)cc3c(=O)c2cc1OC	.	4%	.	6%	15%
COc1cc([N+](=O)[O-])c(OC)cc1SCc1n[nH]c(=S)n1-c1ccc(C)cc1	-11%	-3%	?	2.5µM*	50%
COc1cc2c(cc1Cl)/C(=C\CCN(C)C)c1ccccc1S2	28µM*	1%	2%	3%	-26%
Cc1ccc(C(C)(O)CS(=O)(=O)Cc2ccccc2Cl)cc1 (stereo not drawn)	50µM*	-9%	1%	-8%	-3%
Cc1nc2c(c(C)c1CCC(=O)NCc1ccccc1)c(=O)n(C)c(=O)n2C	-2%	.	.	4%	.
O=S1(=O)NC2c3ccccc3CC2O1 (stereo not drawn)	25µM*	2%	2%	-10%	4%
Cn1cc(CNCc2cnc3ccccn23)c(-c2ccc(Oc3ccccc3)cc2)n1	17%	8%	-3%	-12%	28µM*
CCCCN(CC)C(=O)c1nn(C)c2c1CSc1ccccc1-2	45µM*	.	.	2%	.
O=C(NCC(c1ccco1)S(=O)(=O)c1ccc(Cl)cc1)c1ccccc1F (stereo not drawn)	2.5µM*	.	.	1%	.
Cc1c(Cl)cccc1NC(=O)c1ccc2c(c1)CCN2S(=O)(=O)c1ccccc1	1%	.	.	1%	.
COc1cccc(CNC(=O)CCC2CCCN(C(=O)c3cccc4c(C)c(C)[nH]c34)C2)c1 (stereo not drawn)	?	3%	0%	1%	2%
Cc1ccc(CC(=O)NCc2nc(-c3cccc(C)c3)no2)cc1	6%	.	.	3%	.
CCOc1cc(CNc2ccc(N3CCN(C(C)=O)CC3)cc2)cc(Br)c1OC	-20%	-15%	4%	-14%	?
Cc1ccc(NC(=O)c2ccc(Cl)cc2Cl)c(C(=O)c2ccccc2)c1	10%	.	.	5%	.
Cc1cc(C)c(S(=O)(=O)NCC(c2ccco2)N2CCN(c3ccccc3)CC2)c(C)c1 (stereo not drawn)	7%	.	.	-1%	.
Cc1ccc2nc(CCl)[n+]([O-])c(-c3ccccc3)c2c1	4.5µM*	0%	1%	?	-17%
Cc1[nH]nc(SCC(=O)NCc2ccccc2)c1[N+](=O)[O-]	-5%	2%	3%	10%	12%
COc1ccc(N2C(=O)[C@@H]3[C@H](C2=O)[C@H](C(C)=O)N2c4ccccc4C=C[C@@H]32)cc1	?	-13%	-3%	-6%	-6%
COc1cc(CN2CCCC(C(=O)c3sccc3C)C2)cc(OC)c1O (stereo not drawn)	16µM*	-16%	0%	-9%	-7%
CCOC(=O)c1sc(Nc2cccc(Cl)c2)nc1C	12%	-3%	3%	4%	-17%
CN1c2ccsc2/C(=N/Nc2ccccc2)CS1(=O)=O	?	45µM*	-1%	-13%	-25%
SMILES	Sm TGR block	RE007 growth inh	LmPK inhibitor	TbPYK inhibitor	AMA1 RON2 block
O=C(NCc1ccccc1Cl)c1ccc(CSCc2ccccc2Cl)o1	-23%	.	.	9%[15.4 µM]	.
O=C(O)c1ccc(N[C@@H]2OC[C@@H](O)[C@@H](O)[C@@H]2O)cc1	.	.	.	0%	.
O=C(NC1CCCCCC1)C1c2ccccc2C(=O)N1Cc1cccs1 (stereo not drawn)	-16%	-8%	0%	-4%	13%
Cc1ccc([C@@H]2[C@@H]3C(=O)N(C)C(=O)[C@@H]3[C@]3(C)C(=O)N(Cc4ccccn4)CC(=O)N23)o1	-23%	3%	-5%	-16%	31%
OCC[C@@H]1C[C@@H](O)[C@H](O)[C@]2(OCc3ccccc32)O1	-1%	-9%	-5%	-6%	-9%
CCOC(=O)CNC(=O)CSc1nnc(-c2ccccc2)n1Cc1ccco1	20µM*	8%	-17%	?	8%
